# PubChem BioAssay (NCI)
# Compounds without any hit were thinned out: in the full panel of roughly 79,000, 15% have a hit. The source made the active and inactive calls. No stated cut-off is given here; in the data, active means growth inhibition above about 70%; inactive means the rest.
# Test: NCI Yeast Anticancer Drug Screen. Data for the bub3 strain (AID 167)
# Settings: S. cerevisiae bub3 mutant strain, at 50.0 µM, stronger effect = higher value
# Description: Growth inhibition of yeast strains with defined genetic alterations is measured as a screen for potential anti-cancer activity. Selected strains with alterations in DNA damage repair or cell cycle control were exposed to compounds and growth inhibition was measured relative to vehicle treated controls. The strain used in this assay is bub3
row,Structure (SMILES),growth inhibition
1,O=C(c1ccccc1)c1cnc2ccccn12,5.8% (inactive)
2,COc1cc([N+](=O)[O-])ccc1N=Cc1cccs1,18.3% (inactive)
3,COc1ccccc1/C=N/Nc1nnc2c3ccccc3c3ncccc3c2n1,-8.55% (inactive)
4,CCOC(=O)CNC(=O)C(Cc1ccccc1)NC(=O)CNC(=O)OCc1ccccc1 (stereo not given),0.75% (inactive)
5,CCCOc1ncnc2nc[nH]c12,5.3% (inactive)
6,O=C(O)C1(C(=O)O)CC2C3C=CC(C3)C2C1 (stereo not given),18.8% (inactive)
7,CCOc1cc(/C=C2/C=C(c3ccc(OC)cc3)OC2=O)ccc1O,2.75% (inactive)
8,COc1ccc(COCc2ccc(OC)cc2)cc1,13.8% (inactive)
9,CCOC(O)C(F)(F)C(F)(F)C(F)(F)F (stereo not given),-7.95% (inactive)
10,O=C1NC(=Nc2ccccc2Cl)SC1C(=O)Nc1ccc([N+](=O)[O-])cc1[N+](=O)[O-] (stereo not given),7.6% (inactive)
11,NC(N)=NS(=O)(=O)c1ccc(Nc2c3ccccc3nc3c(C(=O)Nc4ccc(S(N)(=O)=O)cc4)ccc(Cl)c23)cc1,-2.25% (inactive)
12,COC(=O)[C@H](Cc1ccccc1)NP(=O)(OCCC#N)OCC1OC(n2cc(C)c(=O)[nH]c2=O)CC1N=[N+]=[N-] (stereo not given in full),-19.9% (inactive)
13,CC(NCc1c(O)ccc2c(-c3ccccc3)cc(=O)oc12)C(=O)O (stereo not given),-4.95% (inactive)
14,CCCNC(=O)c1nc(SC)sc1NC(=O)c1ccccc1,1.95% (inactive)
15,Nc1ncnc2c1ncn2-c1ccccc1,9.85% (inactive)
16,O=P1(O)c2ccccc2CSCc2ccccc21,-2.65% (inactive)
17,Cn1ccc2c3ccsc3ccc21,4.3% (inactive)
18,O=C(Sc1c(-c2ccccc2)c(=O)n(-c2ccccc2)c(=S)n1-c1ccccc1)c1ccc(Cl)cc1,5.4% (inactive)
19,CCCN(CCN(CC)CC)C(=O)N(CC)CC,6.35% (inactive)
20,C[N+](C)(N)CCS(N)(=O)=O,26.7% (inactive)

row,Structure (SMILES),growth inhibition
1,CC1/C(=N\Nc2ccc([N+](=O)[O-])cc2[N+](=O)[O-])CCC2C1(C)CCC1C2(C)CCC2(C)C3CC(C)(C)CCC3(C)CCC12C (stereo not given),13.2% (inactive)
2,CC(Cc1ccco1)(C(=O)O)C(=O)O,-11.8% (inactive)
3,O=C1OC(c2ccccc2)=N/C1=C\c1ccco1,-22.2% (inactive)
4,CS(=O)(=O)C(c1nc2n(c1O)C(=N)N=N2)c1nc2n(c1O)C(=N)N=N2 (stereo not given),-5.2% (inactive)
5,O=CC(=O)c1ccc(F)cc1,-8.55% (inactive)
6,CCSSC12CCCN1C(=O)C1CCCN1C2=O (stereo not given),20.6% (inactive)
7,OC1CC2COCC2CC1O (stereo not given),4.4% (inactive)
8,O=c1cc(CO)oc(C(Nc2cccc(Cl)c2)c2ccccc2)c1O (stereo not given),10.2% (inactive)
9,CNC(=O)c1ccccc1C(=N)c1ccccc1,-9.65% (inactive)
10,Cc1ccc(S(=O)(=O)C2(NC(=O)C3CC3)CC2)cc1,-30.7% (inactive)
11,CC(=O)Nc1nc2nccn2c(=O)[nH]1,-2.4% (inactive)
12,CC(C)[C@@H]1CC[C@@H](C)C[C@H]1N,3.95% (inactive)
13,COc1ccc2cc(C(=O)c3ccccc3)c(=O)oc2c1,12.2% (inactive)
14,CC(=O)OCCOCCCl,19.2% (inactive)
15,O=C1C(NS(=O)(=O)c2ccccc2)=C(N(Cc2ccccc2)Cc2ccccc2)C(=O)c2ccccc21,8.95% (inactive)
16,O=C(O)c1cc2oc3ccccc3c2cc1O,2.4% (inactive)
17,C[C@@]1(CO)CCc2c(c3ccccc3oc2=O)O1,1.8% (inactive)
18,Cc1ccc(S(=O)(=O)N(C)C)cc1NC1=NCCO1,-1% (inactive)
19,Oc1c(Cl)cc(N=Cc2ccc(N(CCCCl)CCCCl)cc2)cc1Cl,-13.6% (inactive)
20,CCOC(=O)/C(N=O)=C(/C)O,11.4% (inactive)
